Hit rate of the full screen: of about 1,000 compounds, about 700 (70%) were called active. So high a share suggests a set chosen from earlier hits. Not all results are given here. Unmarked numbers belong to inactive results. Rule as the data show it: active = inhibition above about 50%; inactive = the rest.
Assay: CASP1-PYCARD signaling inhibition in yeast, confirmatory test, counterassay for NLRP3 inhibitor program, one-dose (AID 488784)
Settings: yeast expressing Caspase-1-ASC, luminescence counter screen; at 10 µM; hits give high values
In the case of CCc1cc(C(=O)Nc2nnc(C3CC3)s2)sc1C, the inhibition is reported as 55.5% (active). In the case of Oc1c(Cl)cc(Cl)c(Cl)c1Cc1c(O)c(Cl)cc(Cl)c1Cl, the inhibition is reported as 99.3% (active). In the case of Cc1ccc(O)c(NC(=O)c2cc(-c3ccco3)on2)c1, the inhibition is reported as 61.9% (active). In the case of CC(C)n1c(COc2ccccc2)nc2ccccc21, the inhibition is reported as 59.4% (active). For Cc1cc(C(=O)COc2ccc(Br)cc2F)c(C)n1C1CC1, the inhibition was 60.1% (active). With O=C(CC(O)(C(F)(F)F)C(F)(F)F)Nc1ccc(Cl)c(Cl)c1 the inhibition was 99.2% (active). For O=C(Oc1c(-c2ccco2)oc2ccccc2c1=O)c1cccnc1, the inhibition was 58.5% (active). With O=[N+]([O-])/C=C/c1ccc2c(ccn2Cc2ccccc2)c1 the inhibition was 99.7% (active). Molecule C[C@@H]1C[C@@H]2O[C@H]2/C=C\C=C\C(=O)Cc2c(Cl)c(O)cc(O)c2C(=O)O1 has an inhibition of 48.6%. In the case of N#Cc1nc(Cc2ccccc2)oc1NCCc1ccccc1, the inhibition is reported as 56.8% (active). O=C(Nc1ccc(Oc2ccccc2)cc1)c1ccco1 gave an inhibition of 45.2%. O=C(CSc1ccc(-c2ccc(-n3cccn3)cc2)nn1)Nc1ccc([N+](=O)[O-])cc1 showed an inhibition of 11.2%. In the case of Cc1cccc(NC(=S)NC(=O)c2ccc(Br)o2)c1, the inhibition is reported as 76.2% (active). With Cc1ccc(OCc2nc(C#N)c(N3CCCC3)o2)cc1 the inhibition was 71.8% (active). For CCOC(=O)c1c(C)[nH]c(C(=O)COc2ccc3c(c2)OCO3)c1C, the inhibition was 66.8% (active). In the case of Cc1ccc(OCc2nc3ccccc3n2C)cc1, the inhibition is reported as 76.5% (active). For O=C(Nc1ccccc1Cl)/C(Cl)=C(\Cl)S(=O)c1ccccc1 (stereo unspecified), the inhibition was 98.8% (active). In the case of Fc1ccccc1-c1cc2cc3c(cc2cn1)OCO3, the inhibition is reported as 51% (active). O=C(CSc1ncnc2c1oc1ccccc12)NC1CCCC1 showed an inhibition of 39.4%. In the case of CC1(C)CCSC(/C=C/c2ccccc2)=N1, the inhibition is reported as 91.5% (active). For Cc1ccc(-c2nn(C(C)(C)C)c3ncnc(N)c23)cc1, the inhibition was 96.3% (active). Molecule COc1cc(N2C(=O)CSC2=S)cc(OC)c1OC has an inhibition of 45.7%. For CN(C)c1ccnc2sc(C(=O)c3ccccc3)c(N)c12, the inhibition was 70.2% (active). In the case of Oc1ccc(Br)cc1/C=N/Nc1ccccn1, the inhibition is reported as 37.1%. With CCCNc1ncnc2sc(C)c(C)c12 the inhibition was 50.8% (active). For CCSc1nc2sc3c(c2c(=O)n1-c1ccc(C)cc1)CCN(C)C3, the inhibition was 33.2%. With Cc1cc(C)nc(NC(=O)Nc2ccccc2C(F)(F)F)n1 the inhibition was 55.5% (active). For CC(C)C(=O)N1CCN(CCN=CC2=C(O)CC(c3ccco3)CC2=O)CC1 (stereo unspecified), the inhibition was 55.2% (active). Cc1ccnc(Nc2nc3ccccc3s2)n1 gave an inhibition of 21.8%. With CC(=NCc1ccc2c(c1)OCO2)C1=C(O)c2ccccc2C1=O the inhibition was 60.2% (active). Cc1c(C(=O)N2CCCc3ccccc32)oc2ccccc12 gave an inhibition of 49.6%. In the case of CC(=O)[C@@]12O[C@@H]1C[C@H]1[C@@H]3CC[C@H]4C[C@@H](O)CC[C@]4(C)[C@H]3CC[C@@]12C, the inhibition is reported as 53% (active). With O=[N+]([O-])c1cccc(/C=N/Nc2ncc(Br)cn2)c1 the inhibition was 62.5% (active). In the case of Cc1ccc(CSc2nsc(C)c2C#N)cc1, the inhibition is reported as 60% (active). With Cn1c(=NC(=O)c2ccco2)sc2cccc(F)c21 the inhibition was 25%. With O=C(NCc1ccc2c(c1)OCO2)c1c(O)nc2sccn2c1=O the inhibition was 36.7%. For O=C(COc1ccccc1F)Nc1nc(-c2ccccn2)cs1, the inhibition was 65% (active). COc1ccccc1C(=O)Nc1ccc(NC(=O)c2ccco2)c(C)c1 gave an inhibition of 47.5%. In the case of O=C1CSC(=S)N1c1ccc(O)cc1, the inhibition is reported as 79.7% (active). In the case of O=[N+]([O-])c1c(NCCO)cc(Sc2nc3ccccc3s2)c2nonc12, the inhibition is reported as 65.5% (active). Work on Cc1cc(C)c(/C=C2\C(=O)Nc3ccccc32)[nH]1 yielded an inhibition of 40.2%. With Nc1c(-c2cccc(Cl)c2)cnn1-c1cccc([N+](=O)[O-])c1 the inhibition was 53% (active). In the case of CCc1noc(C)c1C(=O)Nc1nc2ccc(OC)cc2s1, the inhibition is reported as 76.8% (active). For Cn1c(=O)c(C(=O)Nc2ncccn2)c(O)c2ccccc21, the inhibition was 49.2%. In the case of CN=C1C=C/C(=N/N=c2\ccn(O)cc2C)C=C1C, the inhibition is reported as 53.3% (active). For O=C(Nc1ccc2oc(-c3ccccc3F)nc2c1)c1ccco1, the inhibition was 72.2% (active). For CCN(CC)c1ccc(/C=N/Nc2nc(C)cc(C)n2)c(O)c1, the inhibition was 55% (active). In the case of CCCN(CC1CC1)C(=S)NC(=O)c1ccccc1Br, the inhibition is reported as 53.1% (active). With CC(C)Sc1ncnc2c1cnn2-c1ccccc1 the inhibition was 40.6%. With COc1ccccc1OCc1nc2ccccc2s1 the inhibition was 48.7%. In the case of Cc1ccc2cccc(S(=O)(=O)N3CCN(c4ccccc4F)CC3)c2n1, the inhibition is reported as 52.6% (active).

— PubChem BioAssay AID488784 (Sanford-Burnham Center for Chemical Genomics, 2010)
